# According to PMC5540273 (PLoS ONE, 2017):
# Read-outs that look alike come from different tables or passages of the source.
# Legend:
# [1] = tested on: SRPK1; conditions: concentration: 1 μM, replicates: in singlicate; n = 1
# [2] = tested on: SRPK2; conditions: concentration: 1 μM, replicates: in singlicate; n = 1
# [3] = tested on: SRPK3; conditions: concentration: 1 μM, replicates: in singlicate; n = 1
# [4] = tested on: STK16; conditions: concentration: 1 μM, replicates: in singlicate; n = 1
# [5] = tested on: STK33; conditions: concentration: 1 μM, replicates: in singlicate; n = 1
# [6] = tested on: STK35; conditions: concentration: 1 μM, replicates: in singlicate; n = 1
# [7] = tested on: STK36; conditions: concentration: 1 μM, replicates: in singlicate; n = 1
# [8] = tested on: STK39; conditions: concentration: 1 μM, replicates: in singlicate; n = 1
# [9] = tested on: SYK; conditions: concentration: 1 μM, replicates: in singlicate; n = 1
# [10] = tested on: SgK110; conditions: concentration: 1 μM, replicates: in singlicate; n = 1
# [11] = tested on: T1, TAK1; conditions: concentration: 1 μM, replicates: in singlicate; n = 1
# T1 construct: gene MAP3K7
# [12] = tested on: TAOK1; conditions: concentration: 1 μM, replicates: in singlicate; n = 1
# [13] = tested on: TAOK2; conditions: concentration: 1 μM, replicates: in singlicate; n = 1
# [14] = tested on: TAOK3; conditions: concentration: 1 μM, replicates: in singlicate; n = 1
# [15] = tested on: TBK1; conditions: concentration: 1 μM, replicates: in singlicate; n = 1
# [16] = tested on: TEC; conditions: concentration: 1 μM, replicates: in singlicate; n = 1
# [17] = tested on: TESK1; conditions: concentration: 1 μM, replicates: in singlicate; n = 1
# [18] = tested on: TGFBR1; conditions: n = 1
# [19] = tested on: TGFBR2; conditions: concentration: 1 μM, replicates: in singlicate; n = 1
# [20] = tested on: TIE1; conditions: concentration: 1 μM, replicates: in singlicate; n = 1
# [21] = concentration: 1 μM, replicates: in singlicate
# 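Also: KINOMEscan kinase panel screen.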
smiles,measurement,setting,value
CCn1c(-c2nonc2N)nc2ccccc21 [SB-693162/GW549034],%Inh,[1],0%
same,%Inh,[2],0%
same,%Inh,[3],24%
same,%Inh,[4],23%
same,%Inh,[5],15%
same,%Inh,[6],0%
same,%Inh,[7],0%
same,%Inh,[8],37%
same,%Inh,[9],0%
same,%Inh,[10],0%
same,%Inh,[11],33%
same,%Inh,[12],0%
same,%Inh,[13],0%
same,%Inh,[14],3%
same,%Inh,[15],34%
same,%Inh,[16],0%
same,%Inh,[17],14%
same,%Inh,[18]; [21],53%
same,%Inh,[19],0%
same,%Inh,[20],56%
COc1cc2ncn(-c3cc(OCCCc4ccccc4)c(C(N)=O)s3)c2cc1OC [GSK205189],%Inh,[1],27%
same,%Inh,[2],0%
same,%Inh,[3],7%
same,%Inh,[4],13%
same,%Inh,[5],0%
same,%Inh,[6],15%
same,%Inh,[7],0%
same,%Inh,[8],0%
same,%Inh,[9],21%
same,%Inh,[10],0%
same,%Inh,[11],0%
same,%Inh,[12],0%
same,%Inh,[13],0%
same,%Inh,[14],0%
same,%Inh,[15],15%
same,%Inh,[16],0%
same,%Inh,[17],4%
same,%Inh,[18]; [21],0%
same,%Inh,[19],0%
same,%Inh,[20],22%
CCC(=O)c1c(-c2ccccc2)c2cc(Cl)ccc2c(=O)n1Cc1cc(S(C)(=O)=O)n(CCC(C)(C)O)n1,%Inh,[1],3%
same,%Inh,[2],53%
same,%Inh,[3],11%
same,%Inh,[4],1%
same,%Inh,[5],8%
same,%Inh,[6],15%
same,%Inh,[7],11%
same,%Inh,[8],0%
same,%Inh,[9],25%
same,%Inh,[10],9%
same,%Inh,[11],31%
same,%Inh,[12],9%
same,%Inh,[13],0%
same,%Inh,[14],0%
same,%Inh,[15],20%
same,%Inh,[16],6%
same,%Inh,[17],21%
same,%Inh,[18]; [21],6%
same,%Inh,[19],19%
same,%Inh,[20],16%
Nc1n[nH]c2ncc(-c3ccccc3)cc12 [SB-517081],%Inh,[1],0%
same,%Inh,[2],12%
same,%Inh,[3],12%
same,%Inh,[4],22%
same,%Inh,[5],0%
same,%Inh,[6],0%
same,%Inh,[7],0%
same,%Inh,[8],0%
same,%Inh,[9],8%
same,%Inh,[10],0%
same,%Inh,[11],0%
same,%Inh,[12],0%
same,%Inh,[13],9%
same,%Inh,[14],2%
same,%Inh,[15],13%
same,%Inh,[16],6%
same,%Inh,[17],37%
same,%Inh,[18]; [21],0%
same,%Inh,[19],0%
same,%Inh,[20],18%
C[C@@H]1CC[C@H](C(=O)NC2CCCCC2)CN1c1cc(-c2ccc3c(N)n[nH]c3c2)nc(N)n1 [GSK2291363],%Inh,[1],77%
same,%Inh,[2],5%
same,%Inh,[3],36%
same,%Inh,[4],21%
same,%Inh,[5],57%
same,%Inh,[6],0%
same,%Inh,[7],0%
same,%Inh,[8],0%
same,%Inh,[9],37%
same,%Inh,[10],0%
same,%Inh,[11],0%
same,%Inh,[12],0%
same,%Inh,[13],0%
same,%Inh,[14],0%
same,%Inh,[15],30%
same,%Inh,[16],9%
same,%Inh,[17],34%
same,%Inh,[18]; [21],16%
same,%Inh,[19],0%
same,%Inh,[20],15%
COc1cccc(C2=C(Nc3cccc(C(=O)O)c3)C(=O)NC2=O)c1 [SB-390770],%Inh,[1],8%
same,%Inh,[2],24%
same,%Inh,[3],11%
same,%Inh,[4],8%
same,%Inh,[5],2%
same,%Inh,[6],12%
same,%Inh,[7],4%
same,%Inh,[8],0%
same,%Inh,[9],30%
same,%Inh,[10],3%
same,%Inh,[11],0%
same,%Inh,[12],0%
same,%Inh,[13],0%
same,%Inh,[14],0%
same,%Inh,[15],12%
same,%Inh,[16],0%
same,%Inh,[17],28%
same,%Inh,[18]; [21],1%
same,%Inh,[19],0%
same,%Inh,[20],27%
COc1ccc(-c2coc3ccc(-c4nnc(SCc5cccc(C#N)c5)o4)cc23)cc1,%Inh,[1],0%
same,%Inh,[2],0%
same,%Inh,[3],0%
same,%Inh,[4],20%
same,%Inh,[5],0%
same,%Inh,[6],26%
same,%Inh,[7],8%
same,%Inh,[8],0%
same,%Inh,[9],14%
same,%Inh,[10],10%
same,%Inh,[11],23%
same,%Inh,[12],0%
same,%Inh,[13],10%
same,%Inh,[14],0%
same,%Inh,[15],10%
same,%Inh,[16],0%
same,%Inh,[17],0%
same,%Inh,[18]; [21],11%
same,%Inh,[19],0%
same,%Inh,[20],17%
CCC(=O)c1c(-c2ccccc2)c2cc(Cl)ccc2c(=O)n1Cc1cc(S(C)(=O)=O)n(CC(N)=O)n1,%Inh,[1],0%
same,%Inh,[2],0%
same,%Inh,[3],0%
same,%Inh,[4],16%
same,%Inh,[5],17%
same,%Inh,[6],0%
same,%Inh,[7],0%
same,%Inh,[8],0%
same,%Inh,[9],9%
same,%Inh,[10],0%
same,%Inh,[11],0%
same,%Inh,[12],0%
same,%Inh,[13],15%
same,%Inh,[14],0%
same,%Inh,[15],12%
same,%Inh,[16],0%
same,%Inh,[17],0%
same,%Inh,[18]; [21],0%
same,%Inh,[19],0%
same,%Inh,[20],0%
COC(=O)c1c(-c2ccccc2)c2cc(Br)ccc2c(=O)n1Cc1ccc(S(C)(=O)=O)cc1,%Inh,[1],0%
same,%Inh,[2],0%
same,%Inh,[3],1%
same,%Inh,[4],38%
same,%Inh,[5],2%
same,%Inh,[6],0%
same,%Inh,[7],10%
same,%Inh,[8],2%
same,%Inh,[9],0%
same,%Inh,[10],6%
same,%Inh,[11],39%
same,%Inh,[12],0%
same,%Inh,[13],0%
same,%Inh,[14],0%
same,%Inh,[15],19%
same,%Inh,[16],25%
same,%Inh,[17],22%
same,%Inh,[18]; [21],4%
same,%Inh,[19],0%
same,%Inh,[20],21%
Nc1ncnc2c1ncn2-c1ccc(Cl)cc1 [AH2635],%Inh,[1],0%
same,%Inh,[2],13%
same,%Inh,[3],0%
same,%Inh,[4],3%
same,%Inh,[5],0%
same,%Inh,[6],0%
same,%Inh,[7],0%
same,%Inh,[8],0%
same,%Inh,[9],31%
same,%Inh,[10],0%
same,%Inh,[11],0%
same,%Inh,[12],0%
same,%Inh,[13],0%
same,%Inh,[14],0%
same,%Inh,[15],15%
same,%Inh,[16],9%
same,%Inh,[17],4%
same,%Inh,[18]; [21],0%
same,%Inh,[19],6%
same,%Inh,[20],0%
COC(=O)c1c(-c2ccccc2)c2cc(Br)ccc2c(=O)n1Cc1ccc(NC(=O)CCC(=O)O)cc1,%Inh,[1],0%
same,%Inh,[2],10%
same,%Inh,[3],20%
same,%Inh,[4],15%
same,%Inh,[5],0%
same,%Inh,[6],0%
same,%Inh,[7],8%
same,%Inh,[8],14%
same,%Inh,[9],0%
same,%Inh,[10],0%
same,%Inh,[11],19%
same,%Inh,[12],0%
same,%Inh,[13],0%
same,%Inh,[14],0%
same,%Inh,[15],22%
same,%Inh,[16],10%
same,%Inh,[17],39%
same,%Inh,[18]; [21],10%
same,%Inh,[19],0%
same,%Inh,[20],0%
CN1C(=O)C(Nc2cc(Cl)c(O)c(Cl)c2)=C(c2ccc(Cl)cc2)C1=O [SB-404321],%Inh,[1],0%
same,%Inh,[2],0%
same,%Inh,[3],96.2%
same,%Inh,[4],0%
same,%Inh,[5],0%
same,%Inh,[6],0%
same,%Inh,[7],19%
same,%Inh,[8],0%
same,%Inh,[9],0%
same,%Inh,[10],0%
same,%Inh,[11],0%
same,%Inh,[12],0%
same,%Inh,[13],0%
same,%Inh,[14],0%
same,%Inh,[15],4%
same,%Inh,[16],0%
same,%Inh,[17],0%
same,%Inh,[18]; [21],6%
same,%Inh,[19],0%
same,%Inh,[20],0%
COc1cc2nccc(Nc3cccc(Oc4ccccc4)c3)c2cc1OC.Cl [GW284543],%Inh,[1],65%
same,%Inh,[2],0%
same,%Inh,[3],0%
same,%Inh,[4],0%
same,%Inh,[5],0%
same,%Inh,[6],0%
same,%Inh,[7],0%
same,%Inh,[8],1%
same,%Inh,[9],37%
same,%Inh,[10],0%
same,%Inh,[11],0%
same,%Inh,[12],0%
same,%Inh,[13],0%
same,%Inh,[14],0%
same,%Inh,[15],0%
same,%Inh,[16],45%
same,%Inh,[17],3%
same,%Inh,[18]; [21],41%
same,%Inh,[19],0%
same,%Inh,[20],9%
Cc1ccc(-c2ccc3c(ccc4sc5c(c43)NC[C@@H](C)N=C5N(C)C)n2)cn1,%Inh,[1],0%
same,%Inh,[2],6%
same,%Inh,[3],25%
same,%Inh,[4],0%
same,%Inh,[5],0%
same,%Inh,[6],0%
same,%Inh,[7],0%
same,%Inh,[8],0%
same,%Inh,[9],0%
same,%Inh,[10],14%
same,%Inh,[11],7%
same,%Inh,[12],0%
same,%Inh,[13],0%
same,%Inh,[14],0%
same,%Inh,[15],0%
same,%Inh,[16],9%
same,%Inh,[17],0%
same,%Inh,[18]; [21],0%
same,%Inh,[19],13%
same,%Inh,[20],0%
Cc1cccc(-c2cc(-c3c[nH]nc3-c3ccccn3)ccn2)c1 [GW679395],%Inh,[1],3%
same,%Inh,[2],0%
same,%Inh,[3],0%
same,%Inh,[4],21%
same,%Inh,[5],0%
same,%Inh,[6],0%
same,%Inh,[7],64%
same,%Inh,[8],30%
same,%Inh,[9],16%
same,%Inh,[10],64%
same,%Inh,[11],0%
same,%Inh,[12],0%
same,%Inh,[13],0%
same,%Inh,[14],0%
same,%Inh,[15],12%
same,%Inh,[16],0%
same,%Inh,[17],9%
same,%Inh,[18]; 1 µM,57%
same,%Inh,[19],0%
same,%Inh,[20],0%
